Values without a mark were called inactive. Records with an inconclusive call do not appear. The source made the active and inactive calls. Unless noted, the call rests on the fitted dose curve.

Assay [1] is described as follows: qHTS assay to identify small molecule agonists of the sonic hedgehog signaling (Shh) pathway (AID 1259368).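 Further: NIH/3T3-derived 3T3Gli1-Luc cells carrying a stable Gli1-driven firefly luciferase reporter; series mostly up to about 92 µM; nearly all actives have a fitted effect of over 15% in size.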 A digest of the protocol:
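3T3Gli1-Luc (NIH/3T3 clone, stable Gli1-Luc); 4 hr pre-incubation, then cpd in DMSO 24 hr, 37 C/5% CO2; luciferase reagent 30 min RT; luminescence.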

Assay [2] in a line: qHTS assay to identify small molecule antagonists of the sonic hedgehog signaling (Shh) pathway (AID 1259369). Further: nearly all actives have a fitted effect of over 45% in size. Further: potency means the concentration at half of the fitted maximal effect. A digest of the protocol: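 3T3Gli1-Luc, conditioned-medium-stimulated, 24hr cpd, 37C/5% CO2; Gli1-driven firefly Luc luminescence after 30min RT with luciferase reagent. Cells plated 4hr before cpd.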
Assay [3] addresses Estrogen receptor beta (Homo sapiens) (UniProt Q92731). Briefly: qHTS assay to identify small molecule agonists of the estrogen receptor beta (ER-beta) signaling pathway (AID 1259377; active means well fitted activation curve with a large enough effect in the signal ratio in the repeat runs, not every such curve was filed as active; the % refers to the signal ratio). A digest of the protocol:
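HEK293T ER-beta-UAS-bla; 2% charcoal-stripped FBS; cells pre-incubated 6 hr, compound 16 hr, 37C/5% CO2; LiveBLAzer B/G FRET substrate 2 h RT; fluorescence intensity read.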

For assay [4] the target is unchanged. Briefly: qHTS assay to identify small molecule antagonists of the estrogen receptor beta (ER-beta) signaling pathway (AID 1259378; active means well fitted inhibition curve with a large enough effect in the signal ratio in the repeat runs, not every such curve was filed as active; the % refers to the signal ratio). A digest of the protocol: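 ER-beta-UAS-bla HEK293T (GripTite) cells in 2% charcoal-stripped FBS medium were preincubated 6 hr at 37C, dosed with compound, then stimulated with 1 nM E2 (final) for 16 hr; beta-lactamase reporter read by B/G FRET fluorescence after 2 hr substrate loading.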

Assay [5] can be described thus: qHTS assay to identify small molecule agonists of the estrogen receptor beta (ER-beta) signaling pathway - cell viability counter screen (AID 1259380; active means well fitted curve in the direction sought with a large enough effect in the repeat runs; an effect the other way counts as inactive or inconclusive; further: nearly all actives have a fitted effect of over 30% in size). A digest of the protocol:
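HEK293T ER-beta-UAS-bla; 2% CS-FBS; 6 hr pre-plate, 16 hr cpd at 37C/5% CO2; LiveBLAzer read first, then CellTiter-Glo 30 min RT, luminescence.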

For assay [6], the target named is Androgen receptor (Homo sapiens) (UniProt P10275). Briefly: qHTS assay to identify small molecule agonists of the androgen receptor (AR) signaling pathway in the presence of an antagonist (AID 1259381). Further: nearly all actives have a fitted effect of over 15% in size. A digest of the protocol:
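MDA-kb2 cells, 3,000/well, rested 5hr at 37C/0% CO2 → nilutamide 3.0uM final or buffer → compounds, 15 conc. → 16hr at 37C → ONE-Glo, 30min RT → luminescence.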

The nature of assay [7]: qHTS assay to identify small molecule antagonists of the estrogen receptor beta (ER-beta) signaling pathway - cell viability counter screen (AID 1259382; active means well fitted curve in the direction sought with a large enough effect in the repeat runs; an effect the other way counts as inactive or inconclusive; further: series mostly up to about 92 µM; nearly all actives have a fitted effect of over 55% in size). A digest of the protocol:
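Cells: ER-beta-UAS-bla HEK293T, 2,000/well, 2% CS-FBS, 6 hr settle. Cpd + E2 (1nM final), 16 hr, 37C/5% CO2. Bla FRET substrate 2 hr RT, then CellTiter-Glo 30 min RT, luminescence.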

Assay [8] can be described thus: qHTS assay to identify small molecule agonists or antagonists of the thyroid stimulating hormone receptor (TSHR) signaling pathway - wild type cell line counter screen (AID 1259384). A digest of the protocol:
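Wild-type HEK293 cells were plated 18 h at 37 C/5% CO2, pin-dosed with compound plus Ro20-1724 medium, held 30 min at room temperature, then given cAMP-d2 and anti-cAMP-cryptate; fluorescence was read after 1 h. Fifteen concentrations, triplicate.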

For assay [9], the target named is Thyrotropin receptor (Homo sapiens) (UniProt P16473). Briefly: qHTS assay to identify small molecule antagonists of the thyroid stimulating hormone receptor (TSHR) signaling pathway (AID 1259385). Further: nearly all actives have a fitted effect of over 20% in size. A digest of the protocol: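 TSHR-HEK293 cells were plated and held 18 h at 37C/5% CO2, then given compound plus Ro20-1724 and stimulated with TSH at 1.5 ng/mL final. After 30 min at room temperature, cAMP was detected with cAMP-d2/anti-cAMP-cryptate (1 h) by fluorescence.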
Sequence of Thyrotropin receptor (Homo sapiens) (P16473 whole entry, looked up): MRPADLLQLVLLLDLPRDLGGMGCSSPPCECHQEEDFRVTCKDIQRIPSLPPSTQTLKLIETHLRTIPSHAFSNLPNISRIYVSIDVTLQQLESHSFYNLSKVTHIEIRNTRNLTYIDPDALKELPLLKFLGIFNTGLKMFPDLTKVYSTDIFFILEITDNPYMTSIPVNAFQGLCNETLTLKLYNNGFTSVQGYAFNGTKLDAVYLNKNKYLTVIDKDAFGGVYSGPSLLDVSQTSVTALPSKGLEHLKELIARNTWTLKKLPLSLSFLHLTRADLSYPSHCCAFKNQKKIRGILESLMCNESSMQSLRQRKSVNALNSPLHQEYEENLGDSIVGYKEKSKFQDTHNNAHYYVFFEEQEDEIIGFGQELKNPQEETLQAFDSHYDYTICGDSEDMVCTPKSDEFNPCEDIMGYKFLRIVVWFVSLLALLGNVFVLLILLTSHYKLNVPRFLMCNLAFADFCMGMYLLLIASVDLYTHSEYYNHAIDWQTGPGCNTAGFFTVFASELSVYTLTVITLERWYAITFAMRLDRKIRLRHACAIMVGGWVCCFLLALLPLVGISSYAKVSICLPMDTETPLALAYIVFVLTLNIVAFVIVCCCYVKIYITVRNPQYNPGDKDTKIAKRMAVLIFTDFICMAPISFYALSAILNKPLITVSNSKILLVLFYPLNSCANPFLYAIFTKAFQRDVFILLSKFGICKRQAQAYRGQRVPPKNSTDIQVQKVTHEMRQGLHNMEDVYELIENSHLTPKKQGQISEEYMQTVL

The nature of assay [10]: qHTS assay to identify small molecule agonists of the estrogen receptor alpha (ER-alpha) signaling pathway in the presence of an antagonist - cell viability counter screen (AID 1259386; active means well fitted curve in the direction sought with a large enough effect in the repeat runs; an effect the other way counts as inactive or inconclusive;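 further: series mostly up to about 92 µM; cells exposed to compounds for 22 h at 37 °C before the viability read; nearly all actives have a fitted effect of over 30% in size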). A digest of the protocol: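 VM7Luc4E2, stripped-serum pre-culture 5 d; 24hr plating; +ICI-182,780 10.0nM final; cpds 15 conc, 22hr, 37C/5% CO2; CellTiter-Fluor added at 21hr, fluorescence 1hr later.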

Assay [11] has as its target Progesterone receptor (Homo sapiens) (UniProt P06401). Briefly: qHTS assay to identify small molecule agonists of the progesterone receptor (PR) signaling pathway (AID 1346784). Further: nearly all actives have a fitted effect of over 30% in size. A digest of the protocol: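 Beta-lactamase reporter read-out: after 16 hr compound treatment at 37C and a further 2 hr at room temperature with LiveBLAzer B/G FRET substrate, fluorescence was measured in PR-UAS-bla HEK 293T cells grown in 2% charcoal-stripped serum.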

The target is the same in assay [12]. Briefly: qHTS assay to identify small molecule antagonists of the progesterone receptor (PR) signaling pathway (AID 1346795; active means well fitted inhibition curve with a large enough effect in the signal ratio in the repeat runs, not every such curve was filed as active; the % refers to the signal ratio). A digest of the protocol:
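Read-out is fluorescence from the LiveBLAzer B/G FRET substrate, cleaved by a UAS-controlled beta-lactamase in PR-UAS-bla HEK293T cells after 16 hr exposure to compound plus 1 nM promegestone (final), followed by 2 hr at room temperature.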

Assay [13] is described as follows: qHTS assay to identify small molecule antagonists of the progesterone receptor (PR) signaling pathway - cell viability counter screen (AID 1346798; active means well fitted curve in the direction sought with a large enough effect in the repeat runs; an effect the other way counts as inactive or inconclusive; further: series mostly up to about 92 µM; nearly all actives have a fitted effect of over 50% in size). A digest of the protocol: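 HEK293T PR-UAS-bla, 2% charcoal-stripped FBS; 4 hr pre-plate; cpd + R5020, 16 h 37C; LiveBLAzer read first; then CellTiter-Glo 30 min RT, luminescence.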
The nature of assay [14]: qHTS assay to identify small molecule agonists of the progesterone receptor (PR) signaling pathway - cell viability counter screen (AID 1346799). Further: nearly all actives have a fitted effect of over 45% in size. A digest of the protocol: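 Luminescence from CellTiter-Glo, added after the beta-lactamase FRET read in the same wells, gave cytotoxicity in PR-UAS-bla HEK293T cells treated with compounds for 16 hr at 37C.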
Assay [15] can be described thus: qHTS assay to identify small molecule antagonists of the TGF-beta/Smad signaling pathway - cell viability counter screen (AID 1346824; active means well fitted curve in the direction sought with a large enough effect in the repeat runs; an effect the other way counts as inactive or inconclusive; further: nearly all actives have a fitted effect of over 50% in size). A digest of the protocol: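 SBE-bla HEK 293T cells were plated overnight at 37 C, then given compounds in DMSO plus TGF-beta1 (added as 0.25 ng/mL solution) for 5 hr. After the bla read, CellTiter-Glo was added to the same wells and luminescence read after 30 min at room temperature.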

The nature of assay [16]: qHTS assay to identify small molecule agonists of the TGF-beta/Smad signaling pathway - cell viability counter screen (AID 1346829; active means well fitted curve in the direction sought with a large enough effect in the repeat runs; an effect the other way counts as inactive or inconclusive; further: top concentration of the series differs between compounds; nearly all actives have a fitted effect of over 45% in size). A digest of the protocol: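 In parallel with the Smad reporter read, viability of HEK 293T cells stably carrying SBE-bla is quantified by ATP luminescence following 5 hr compound treatment.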
Assay [17] is described as follows: qHTS assay to identify small molecule agonists of the TGF-beta/Smad signaling pathway (AID 1346859; active means well fitted activation curve with a large enough effect in the signal ratio in the repeat runs, not every such curve was filed as active; the % refers to the signal ratio; further: potency means the concentration at half of the fitted maximal effect; on activation: series mostly up to about 77 µM). A digest of the protocol: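 SBE-bla HEK 293T, 4,000 cells/well, plated o/n; cpd in DMSO, 5 hr, 37 C/5% CO2; B/G FRET substrate 2 hr RT; ex 405, em 460/530 nm.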
Assay [18] has as its target Thyrotropin-releasing hormone receptor (Homo sapiens) (UniProt P34981). Briefly: qHTS assay to identify small molecule antagonists of the thyrotropin-releasing hormone receptor (TRHR) signaling pathway (AID 1346877; active means well fitted inhibition curve with a large enough effect in the repeat runs, not every such curve was filed as active; further: series mostly up to about 51 µM). A digest of the protocol: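 Intracellular calcium fluorescence, read kinetically every second over 3 min, reports TRH-evoked signalling in HEK293 cells carrying TRHR. Test compounds were added 5 min ahead of a 1 nM TRH challenge.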

A short description of assay [19]: qHTS assay to identify small molecule agonists of the androgen receptor (AR) signaling pathway in the presence of an antagonist - cell viability counter screen (AID 1259379; active means well fitted curve in the direction sought with a large enough effect in the repeat runs; an effect the other way counts as inactive or inconclusive;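 further: MDA-kb2 human breast cancer cells carrying an MMTV luciferase reporter; series mostly up to about 92 µM; nearly all actives have a fitted effect of over 25% in size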). A digest of the protocol: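 Cells: MDA-kb2 (MMTV-luc, AR and GR elements), 3,000/well, 5 hr settle. Added: nilutamide 3.0uM final, then compounds (15 conc.). Incubation: 16 hr, 37C, no CO2. Read-out: CellTiter-Fluor, 1 hr, fluorescence.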

Assay [20] concerns the target Estrogen receptor (Homo sapiens) (UniProt P03372). Briefly: qHTS assay to identify small molecule agonists of the estrogen receptor alpha (ER-alpha) signaling pathway in the presence of an antagonist (AID 1259383). Further: top concentration of the series differs between compounds; nearly all actives have a fitted effect of over 15% in size. A digest of the protocol: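 VM7Luc4E2, endog. ER-alpha + 4×ERE-luc; charcoal-stripped FBS, phenol red-free, 5 d; 24hr plating; +10.0nM ICI-182,780 (final); cpds 15 conc, 22hr, 37C/5% CO2; ONE-Glo luminescence.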

Sequence of Estrogen receptor beta (Homo sapiens) (Q92731 whole entry, looked up): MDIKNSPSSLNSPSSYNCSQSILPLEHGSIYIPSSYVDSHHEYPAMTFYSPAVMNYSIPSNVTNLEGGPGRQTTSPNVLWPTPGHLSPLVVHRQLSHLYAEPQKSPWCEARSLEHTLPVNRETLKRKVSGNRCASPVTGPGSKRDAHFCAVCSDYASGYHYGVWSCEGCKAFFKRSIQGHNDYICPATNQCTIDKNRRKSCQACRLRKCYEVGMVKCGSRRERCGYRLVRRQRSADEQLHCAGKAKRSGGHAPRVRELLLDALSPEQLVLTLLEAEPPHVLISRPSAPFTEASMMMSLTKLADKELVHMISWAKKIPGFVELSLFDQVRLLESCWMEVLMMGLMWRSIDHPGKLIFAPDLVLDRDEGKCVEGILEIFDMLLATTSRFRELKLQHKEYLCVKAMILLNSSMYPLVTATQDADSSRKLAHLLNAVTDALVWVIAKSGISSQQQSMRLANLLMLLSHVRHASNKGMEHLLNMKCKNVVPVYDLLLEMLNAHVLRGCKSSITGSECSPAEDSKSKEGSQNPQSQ
Sequence of Thyrotropin-releasing hormone receptor (Homo sapiens) (P34981 whole entry, looked up): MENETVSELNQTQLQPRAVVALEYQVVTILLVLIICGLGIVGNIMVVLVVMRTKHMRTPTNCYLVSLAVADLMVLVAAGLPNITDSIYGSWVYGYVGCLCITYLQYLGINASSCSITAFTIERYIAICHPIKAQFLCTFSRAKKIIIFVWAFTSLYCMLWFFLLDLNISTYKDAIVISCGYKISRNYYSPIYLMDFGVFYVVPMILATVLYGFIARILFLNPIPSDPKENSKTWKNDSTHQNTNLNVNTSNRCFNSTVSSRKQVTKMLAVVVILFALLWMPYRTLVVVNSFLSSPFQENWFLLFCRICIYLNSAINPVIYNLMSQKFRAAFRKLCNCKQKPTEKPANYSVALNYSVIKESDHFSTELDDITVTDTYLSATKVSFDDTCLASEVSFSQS
Sequence of Estrogen receptor (Homo sapiens) (P03372 whole entry, looked up): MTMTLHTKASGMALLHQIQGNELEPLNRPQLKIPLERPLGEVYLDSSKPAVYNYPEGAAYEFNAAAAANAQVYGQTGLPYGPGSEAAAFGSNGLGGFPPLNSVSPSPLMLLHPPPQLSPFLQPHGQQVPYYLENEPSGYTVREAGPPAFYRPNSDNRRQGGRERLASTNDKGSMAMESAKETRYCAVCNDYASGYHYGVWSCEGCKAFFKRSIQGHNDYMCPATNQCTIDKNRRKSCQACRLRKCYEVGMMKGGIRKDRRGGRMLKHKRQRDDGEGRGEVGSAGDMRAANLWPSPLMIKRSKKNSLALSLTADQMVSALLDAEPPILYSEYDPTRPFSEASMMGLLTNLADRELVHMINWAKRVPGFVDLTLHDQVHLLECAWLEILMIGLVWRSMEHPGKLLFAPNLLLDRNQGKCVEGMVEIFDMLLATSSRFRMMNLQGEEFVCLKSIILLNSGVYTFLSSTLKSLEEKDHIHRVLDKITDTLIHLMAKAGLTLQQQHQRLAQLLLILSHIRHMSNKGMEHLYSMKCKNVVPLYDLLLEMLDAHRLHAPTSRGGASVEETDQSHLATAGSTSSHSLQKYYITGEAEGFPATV
Sequence of Progesterone receptor (Homo sapiens) (P06401 whole entry, looked up): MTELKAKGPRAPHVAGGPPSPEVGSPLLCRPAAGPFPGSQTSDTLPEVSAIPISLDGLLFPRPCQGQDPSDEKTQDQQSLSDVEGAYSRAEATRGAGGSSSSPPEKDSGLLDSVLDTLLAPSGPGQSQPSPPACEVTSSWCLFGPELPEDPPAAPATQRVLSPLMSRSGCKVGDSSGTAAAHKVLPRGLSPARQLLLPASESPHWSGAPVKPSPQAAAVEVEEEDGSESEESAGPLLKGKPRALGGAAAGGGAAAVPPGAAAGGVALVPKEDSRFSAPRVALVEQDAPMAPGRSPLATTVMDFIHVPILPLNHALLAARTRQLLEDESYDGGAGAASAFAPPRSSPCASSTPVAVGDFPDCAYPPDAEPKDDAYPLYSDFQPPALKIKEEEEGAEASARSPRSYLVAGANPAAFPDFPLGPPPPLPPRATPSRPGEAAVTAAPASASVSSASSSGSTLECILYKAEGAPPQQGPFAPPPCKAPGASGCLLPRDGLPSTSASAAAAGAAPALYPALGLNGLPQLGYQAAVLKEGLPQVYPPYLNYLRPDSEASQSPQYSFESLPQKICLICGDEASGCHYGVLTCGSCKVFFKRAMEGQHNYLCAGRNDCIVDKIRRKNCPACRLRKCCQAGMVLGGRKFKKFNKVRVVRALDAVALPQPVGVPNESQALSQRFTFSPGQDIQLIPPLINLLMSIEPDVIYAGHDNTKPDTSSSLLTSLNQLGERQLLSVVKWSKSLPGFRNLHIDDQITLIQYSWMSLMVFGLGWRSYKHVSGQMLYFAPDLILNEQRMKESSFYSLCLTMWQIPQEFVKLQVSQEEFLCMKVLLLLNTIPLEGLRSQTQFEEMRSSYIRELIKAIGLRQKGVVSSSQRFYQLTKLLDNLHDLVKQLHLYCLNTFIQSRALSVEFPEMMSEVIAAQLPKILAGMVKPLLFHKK
Sequence of Androgen receptor (Homo sapiens) (P10275 whole entry, looked up): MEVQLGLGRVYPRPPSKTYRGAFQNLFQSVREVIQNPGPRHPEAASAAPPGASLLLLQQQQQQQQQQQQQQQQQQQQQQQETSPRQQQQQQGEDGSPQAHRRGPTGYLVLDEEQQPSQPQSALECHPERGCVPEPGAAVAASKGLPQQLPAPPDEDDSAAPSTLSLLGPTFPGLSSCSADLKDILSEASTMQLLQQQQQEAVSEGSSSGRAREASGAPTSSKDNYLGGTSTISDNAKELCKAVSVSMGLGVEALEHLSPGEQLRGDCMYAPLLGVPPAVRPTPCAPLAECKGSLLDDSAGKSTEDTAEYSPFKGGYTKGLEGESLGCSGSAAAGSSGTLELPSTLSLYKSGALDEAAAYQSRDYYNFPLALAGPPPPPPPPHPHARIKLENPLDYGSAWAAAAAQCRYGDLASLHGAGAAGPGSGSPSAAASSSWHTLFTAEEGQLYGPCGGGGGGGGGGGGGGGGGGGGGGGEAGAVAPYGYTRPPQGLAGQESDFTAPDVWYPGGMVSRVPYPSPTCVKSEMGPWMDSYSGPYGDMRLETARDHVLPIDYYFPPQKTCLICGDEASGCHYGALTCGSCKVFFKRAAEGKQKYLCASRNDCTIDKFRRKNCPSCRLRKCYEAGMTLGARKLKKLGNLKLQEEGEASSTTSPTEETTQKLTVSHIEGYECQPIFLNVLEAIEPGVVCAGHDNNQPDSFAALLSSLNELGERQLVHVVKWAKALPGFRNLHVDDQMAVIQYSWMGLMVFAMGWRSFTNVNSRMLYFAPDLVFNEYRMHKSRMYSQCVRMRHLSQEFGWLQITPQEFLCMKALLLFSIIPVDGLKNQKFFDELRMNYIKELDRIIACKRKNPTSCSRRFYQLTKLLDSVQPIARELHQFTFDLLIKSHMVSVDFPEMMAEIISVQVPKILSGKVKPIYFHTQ

Consider `O=C1CC[C@@H](C(=O)O)N1`, for which the Potency result in assay [1], in [2], in assay [3], in [4], in assay [5] and in assay [6] was “inactive” each time. The Potency entry in [7], in assay [8], in assay [9], in [10], in assay [11] and in assay [12] was “inactive” in each case. Further, the Potency entry in assay [13], in assay [14], in assay [16] and in assay [17] was “inactive” each time. The compound was called inactive in assay [15] and in assay [18].

Turning to `COC(OC)OC`, the Potency result in assay [1], in [2], in assay [3], in assay [4], in assay [19] and in [7] was “inactive” throughout. In addition, the Potency result in assay [20], in [8], in assay [9], in [10], in assay [11] and in assay [12] was “inactive” throughout. Moreover, the Potency entry in assay [13], in assay [14], in assay [16] and in assay [17] was “inactive” each time.

`CCN(CC)CCOC(=O)C(c1ccccc1)c1ccccc1`: the Potency result in assay [1], in assay [2], in assay [3], in [4], in [19] and in assay [7] was “inactive” each time. The Potency entry in assay [8], in assay [9], in [10], in assay [11], in assay [12] and in assay [13] was “inactive” throughout. Moreover, the Potency result in assay [14], in [16] and in assay [17] was “inactive” throughout. Further, the call in assay [15] and in [18] was inactive.

As for `CCCCC(CC)COS(=O)(=O)O` (centres undefined), the Potency entry in [1], in [2], in assay [3], in assay [4], in [19] and in [20] was “inactive” each time. The Potency entry in [8], in assay [9], in assay [10], in assay [11], in [12] and in assay [13] was “inactive” each time. Further, the Potency entry in [14], in assay [16] and in assay [17] was “inactive” each time. In assay [18], the compound was called inactive.

With `Nc1ccn([C@H]2CS[C@@H](CO)O2)c(=O)n1`, the Potency result in assay [1], in assay [2], in assay [3], in assay [4], in [19] and in [7] was “inactive” throughout. In addition, the Potency entry in assay [8], in assay [9], in assay [10], in assay [11], in assay [12] and in assay [13] was “inactive” throughout. In addition, the Potency entry in [16] and in [17] was “inactive” each time.

Take `COC(=O)Nc1nc2ccc(C(=O)C3CC3)cc2[nH]1`: the Potency entry in [1], in assay [2], in [3], in [4], in assay [5] and in [7] was “inactive” throughout. Further, the Potency entry in assay [20], in assay [8], in [10], in assay [11], in [16] and in assay [17] was “inactive” in each case. For the same compound, in assay [15], the call was inactive.

In the case of `CCOC(=O)c1c(N)sc2c1CCN(Cc1ccccc1)C2`, the Potency result in assay [1], in assay [3], in assay [4], in assay [19], in assay [7] and in assay [20] was “inactive” each time. The Potency result in assay [8], in assay [11], in assay [12], in assay [13] and in [14] was “inactive” each time. In addition, the Potency was 10.6 µM (active) in assay [2] and 7.56 µM (active) in [17]. Also, the compound was called inactive in [18].

As to `O=C(O)c1ccc(O)cc1O`, the Potency entry in assay [1], in assay [2], in [3], in assay [4], in assay [19] and in assay [7] was “inactive” throughout. Besides, the Potency result in [8], in assay [9], in assay [10], in assay [11], in [12] and in assay [13] was “inactive” each time. Besides, the Potency entry in [14], in assay [16] and in [17] was “inactive” throughout. Also, the call in [15] and in assay [18] was inactive.

With `CCCc1nc2c(C)cc(-c3nc4ccccc4n3C)cc2n1Cc1ccc(-c2ccccc2C(=O)O)cc1`, the Potency result in [1], in assay [2], in [3], in [4], in assay [19] and in [7] was “inactive” each time. Moreover, the Potency result in [20], in [8], in assay [10], in assay [11], in assay [12] and in assay [14] was “inactive” each time. The call in [15] and in [18] was inactive.
